Screen size: about 5,500 compounds; about 2,000 (36%) were called active. Another 18% or so got no clear call; they are omitted. No stated cut-off is given here; in the data, active means normalized growth mostly below about 0.91 (no sharp cut-off); inconclusive means no clear call, values can overlap the other calls; inactive means mostly above about 0.92. This is one part of the list.
Assay: chemical genetic growth profiling, strain panel (AID 1159580);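 further: tested at 20 µM; growth read once vehicle control cultures reached saturation at 30 °C; 1 = growth at the plate median or of vehicle wells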
Conditions: growth OD
[1] = S. cerevisiae deletion strains, locus YAL013W, strain DEP1, stronger effect = lower value
[2] = S. cerevisiae deletion strains, locus YBR229C, strain ROT2, stronger effect = lower value
[3] = S. cerevisiae deletion strains, locus YCL061C, strain MRC1, stronger effect = lower value
[4] = S. cerevisiae deletion strains, locus YDL101C, strain DUN1, stronger effect = lower value
[5] = S. cerevisiae deletion strains, locus YDL134C, strain PPH21, stronger effect = lower value
[6] = S. cerevisiae deletion strains, locus YDR150W, strain NUM1, stronger effect = lower value
[7] = S. cerevisiae deletion strains, locus YEL061C, strain CIN8, stronger effect = lower value
[8] = S. cerevisiae deletion strains, locus YGR078C, strain PAC10, stronger effect = lower value
[9] = S. cerevisiae deletion strains, locus YHR030C, strain SLT2, stronger effect = lower value
[10] = S. cerevisiae deletion strains, locus YHR087W, strain rtc3, stronger effect = lower value
[11] = S. cerevisiae deletion strains, locus YJL187C, strain SWE1, stronger effect = lower value
[12] = S. cerevisiae deletion strains, locus YJR043C, strain POL32, stronger effect = lower value
[13] = S. cerevisiae deletion strains, locus YJR075W, strain HOC1, stronger effect = lower value
[14] = S. cerevisiae deletion strains, locus YKL190W, strain CNB1, stronger effect = lower value
[15] = S. cerevisiae deletion strains, locus YLR039C, strain RIC1, stronger effect = lower value
[16] = S. cerevisiae deletion strains, locus YLR058C, strain SHM2 (second series), stronger effect = lower value
[17] = S. cerevisiae deletion strains, locus YLR085C, strain ARP6, stronger effect = lower value
[18] = S. cerevisiae deletion strains, locus YLR262C, strain YPT6, stronger effect = lower value
[19] = S. cerevisiae deletion strains, locus YML094W, strain GIM5, stronger effect = lower value
[20] = S. cerevisiae deletion strains, locus YMR219W, strain ESC1, stronger effect = lower value
[21] = S. cerevisiae deletion strains, locus YMR263W, strain SAP30, stronger effect = lower value
[22] = S. cerevisiae deletion strains, locus YMR307W, strain GAS1, stronger effect = lower value
[23] = S. cerevisiae deletion strains, locus YNL153C, strain GIM3, stronger effect = lower value
[24] = S. cerevisiae deletion strains, locus YNL298W, strain CLA4 (second series), stronger effect = lower value
[25] = S. cerevisiae deletion strains, locus YNL322C, strain KRE1, stronger effect = lower value
[26] = S. cerevisiae deletion strains, locus YNR030W, strain Alg12, stronger effect = lower value
[27] = S. cerevisiae deletion strains, locus YOL006C, strain TOP1, stronger effect = lower value
[28] = S. cerevisiae deletion strains, locus YPL055C, strain LGE1, stronger effect = lower value
[29] = S. cerevisiae deletion strains, locus YPL241C, strain CIN2, stronger effect = lower value
[30] = S. cerevisiae deletion strains, locus YPR135W, strain CTF4, stronger effect = lower value
[31] = S. cerevisiae strains, strain wild type, stronger effect = lower value

Measured: normalized growth

N#Cc1ccc(-c2csc(-c3ccc(Oc4ccc(C(F)(F)F)cn4)cc3)n2)cc1
active: [29] 1.33 [resistant]
inactive: [1] 0.98 | [2] 1 | [3] 1.01 | [4] 1.03 | [5] 0.986 | [6] 1.01 | [7] 1.01 | [8] 0.996 | [9] 1.03 | [10] 0.984 | [11] 1 | [12] 1.01 | [13] 1.03 | [14] 1.01 | [15] 0.974 | [16] 1 | [17] 1.14 | [18] 0.974 | [19] 0.99 | [20] 1 | [21] 1.03 | [22] 1.32 | [23] 1.02 | [24] 1 | [25] 0.994 | [26] 1 | [27] 1.05 | [28] 0.998 | [30] 0.88 | [31] 0.99

Cc1ccc(-c2csc(-c3ccc(Oc4ccc(C(F)(F)F)cn4)cc3)n2)c(C)c1
inactive: [1] 0.995 | [2] 1 | [3] 1.02 | [4] 1.03 | [5] 0.992 | [6] 1.01 | [7] 1 | [8] 1.01 | S. cerevisiae deletion strains, locus YGR229C, strain SMI1, stronger effect = lower value 0.996 | [9] 1.06 | [10] 0.995 | [12] 1.01 | [13] 1.03 | [14] 0.993 | [15] 1.03 | [16] 1 | [17] 1.17 | [18] 0.996 | [19] 1 | [20] 0.998 | [21] 1.03 | [22] 1.24 | [23] 1.02 | [24] 1 | [25] 1 | [26] 1 | [28] 1.01 | [29] 1.03 | [30] 0.966 | [31] 0.988

C/C(=N/NC(=S)Nc1ccc(C(C)C)cc1)c1ccco1
inactive: [4] 0.905 | [6] 0.805 | [12] 0.937 | [16] 0.967 | [25] 0.991 | [28] 0.847
active: [1] 0.906 | [2] 0.859 | [3] 0.909 | [5] 0.629 | [7] 0.433 | [8] 0.864 | [9] 0.242 | [10] 0.817 | [11] 0.866 | [13] 0.879 | [14] 0.583 | [15] 0.487 | [17] 0.158 | [18] 0.617 | [19] 0.687 | [20] 0.93 | [21] 0.892 | [22] 0.376 | [23] 0.875 | [24] 0.437 | [26] 0.609 | [27] 0.17 | [29] 0.516 | [30] 0.398 | [31] 0.741

O/N=C(/c1ccc(Cl)cc1)c1cc2ccccc2o1
active: [9] 0.526 | S. cerevisiae deletion strains, locus YJL095W, strain BCK1, stronger effect = lower value 0.403 | S. cerevisiae deletion strains, locus YKL203C, strain TOR2, stronger effect = lower value 0.622 | S. cerevisiae deletion strains, locus YLR403W, strain SFP1, stronger effect = lower value 0.614
inactive: S. cerevisiae deletion strains, locus YAR019C, strain CDC15, stronger effect = lower value 0.936 | S. cerevisiae deletion strains, locus YBL105C, strain PKC1, stronger effect = lower value 0.946 | S. cerevisiae deletion strains, locus YBR135W, strain CKS1, stronger effect = lower value 0.939 | S. cerevisiae deletion strains, locus YBR136W, strain MEC1, stronger effect = lower value 0.945 | S. cerevisiae deletion strains, locus YBR160W, strain CDC28, stronger effect = lower value 0.957 | S. cerevisiae deletion strains, locus YDL017W, strain CDC7, stronger effect = lower value 0.946 | S. cerevisiae deletion strains, locus YDL028C, strain MPS1, stronger effect = lower value 0.948 | [4] 0.964 | S. cerevisiae deletion strains, locus YDL108W, strain KIN28, stronger effect = lower value 0.943 | S. cerevisiae deletion strains, locus YDL132W, strain cdc53, stronger effect = lower value 0.962 | S. cerevisiae deletion strains, locus YDL214C, strain PRR2, stronger effect = lower value 0.887 | S. cerevisiae deletion strains, locus YDR052C, strain DBF4, stronger effect = lower value 0.93 | S. cerevisiae deletion strains, locus YDR054C, strain cdc34, stronger effect = lower value 0.947 | S. cerevisiae deletion strains, locus YDR226W, strain ADK1, stronger effect = lower value 0.916 | S. cerevisiae deletion strains, locus YDR477W, strain SNF1, stronger effect = lower value 0.847 | S. cerevisiae deletion strains, locus YER123W, strain YCK3, stronger effect = lower value 0.883 | S. cerevisiae deletion strains, locus YER133W, strain GLC7, stronger effect = lower value 0.813 | S. cerevisiae deletion strains, locus YFL009W, strain cdc4, stronger effect = lower value 0.963 | S. cerevisiae deletion strains, locus YFL029C, strain CAK1, stronger effect = lower value 0.94 | S. cerevisiae deletion strains, locus YFR003C, strain YPI1, stronger effect = lower value 0.943 | S. cerevisiae deletion strains, locus YFR019W, strain FAB1, stronger effect = lower value 0.904 | S. cerevisiae deletion strains, locus YFR028C, strain CDC14, stronger effect = lower value 0.956 | S. cerevisiae deletion strains, locus YGR040W, strain KSS1, stronger effect = lower value 0.852 | S. cerevisiae deletion strains, locus YGR052W, strain FMP48, stronger effect = lower value 0.789 | S. cerevisiae deletion strains, locus YGR092W, strain DBF2, stronger effect = lower value 0.748 | S. cerevisiae deletion strains, locus YHR079C, strain IRE1, stronger effect = lower value 0.851 | S. cerevisiae deletion strains, locus YHR082C, strain KSP1, stronger effect = lower value 0.877 | S. cerevisiae deletion strains, locus YHR205W, strain SCH9, stronger effect = lower value 0.675 | S. cerevisiae deletion strains, locus YIL147C, strain SLN1, stronger effect = lower value 0.943 | S. cerevisiae deletion strains, locus YJL128C, strain PBS2, stronger effect = lower value 0.893 | S. cerevisiae deletion strains, locus YJL157C, strain FAR1, stronger effect = lower value 0.872 | S. cerevisiae deletion strains, locus YJR016C, strain ILV3, stronger effect = lower value 0.941 | S. cerevisiae deletion strains, locus YJR066W, strain TOR1 (second series), stronger effect = lower value 0.848 | S. cerevisiae deletion strains, locus YJR066W, strain TOR1, stronger effect = lower value 0.797 | S. cerevisiae deletion strains, locus YKL048C, strain ELM1, stronger effect = lower value 0.923 | S. cerevisiae deletion strains, locus YKL067W, strain YNK1, stronger effect = lower value 0.893 | S. cerevisiae deletion strains, locus YKL101W, strain HSL1, stronger effect = lower value 0.916 | S. cerevisiae deletion strains, locus YKL193C, strain SDS22, stronger effect = lower value 0.93 | S. cerevisiae deletion strains, locus YLR113W, strain HOG1, stronger effect = lower value 0.915 | S. cerevisiae deletion strains, locus YLR133W, strain CKI1, stronger effect = lower value 0.863 | S. cerevisiae deletion strains, locus YML070W, strain DAK1, stronger effect = lower value 0.868 | S. cerevisiae deletion strains, locus YMR001C, strain CDC5, stronger effect = lower value 0.936 | S. cerevisiae deletion strains, locus YMR205C, strain PFK2 (second series), stronger effect = lower value 0.862 | S. cerevisiae deletion strains, locus YMR277W, strain FCP1, stronger effect = lower value 0.933 | S. cerevisiae deletion strains, locus YNL006W, strain LST8, stronger effect = lower value 0.945 | S. cerevisiae deletion strains, locus YNL020C, strain ARK1, stronger effect = lower value 0.82 | S. cerevisiae deletion strains, locus YNL161W, strain CBK1, stronger effect = lower value 0.942 | S. cerevisiae deletion strains, locus YNL183C, strain NPR1, stronger effect = lower value 0.784 | S. cerevisiae deletion strains, locus YNL207W, strain RIO2, stronger effect = lower value 0.935 | S. cerevisiae deletion strains, locus YNL222W, strain SSU72, stronger effect = lower value 0.947 | S. cerevisiae deletion strains, locus YNL307C, strain MCK1 (second series), stronger effect = lower value 0.902 | S. cerevisiae deletion strains, locus YOL078W, strain AVO1, stronger effect = lower value 0.937 | S. cerevisiae deletion strains, locus YOL136C, strain PFK27, stronger effect = lower value 0.865 | S. cerevisiae deletion strains, locus YOR061W, strain CKA2, stronger effect = lower value 0.87 | S. cerevisiae deletion strains, locus YOR119C, strain RIO1, stronger effect = lower value 0.848 | S. cerevisiae deletion strains, locus YOR231W, strain MKK1, stronger effect = lower value 0.964 | S. cerevisiae deletion strains, locus YOR329C, strain SCD5, stronger effect = lower value 0.946 | S. cerevisiae deletion strains, locus YPL031C, strain PHO85, stronger effect = lower value 0.84 | S. cerevisiae deletion strains, locus YPL153C, strain RAD53, stronger effect = lower value 0.841 | S. cerevisiae deletion strains, locus YPL204W, strain HRR25, stronger effect = lower value 0.807 | S. cerevisiae deletion strains, locus YPL209C, strain IPL1, stronger effect = lower value 0.941 | S. cerevisiae deletion strains, locus YPL256C, strain CLN2, stronger effect = lower value 0.917 | S. cerevisiae deletion strains, locus YPR025C, strain CCL1, stronger effect = lower value 0.948 | S. cerevisiae deletion strains, locus YPR106W, strain ISR1, stronger effect = lower value 0.946 | S. cerevisiae deletion strains, locus YPR111W, strain DBF20, stronger effect = lower value 0.951 | S. cerevisiae deletion strains, strain NNK1, stronger effect = lower value 0.946 | S. cerevisiae deletion strains, strain TSCII, stronger effect = lower value 0.939

Reference: PubChem BioAssay AID1159580 (chemical genetic matrix, 2015)
